Shown are actives, neighbours in structure and some others; about 8.9% of the full set was active somewhere.
NPSR antag = antagonists of human neuropeptide S receptor cAMP signaling | CHO-NPSR cells, cAMP TR-FRET, antagonist mode | Potency, µM (series often up to 38.3 µM), for the others: at the highest dose activity change, negative = inhibition, usual class: inhibitors | 220,000 tested, 1% active | AID 1461; note: potency is the fitted concentration of half-maximal effect; nearly all actives have a fitted effect of over 50% in size
Target sequence (Q6W5P4 whole entry, looked up): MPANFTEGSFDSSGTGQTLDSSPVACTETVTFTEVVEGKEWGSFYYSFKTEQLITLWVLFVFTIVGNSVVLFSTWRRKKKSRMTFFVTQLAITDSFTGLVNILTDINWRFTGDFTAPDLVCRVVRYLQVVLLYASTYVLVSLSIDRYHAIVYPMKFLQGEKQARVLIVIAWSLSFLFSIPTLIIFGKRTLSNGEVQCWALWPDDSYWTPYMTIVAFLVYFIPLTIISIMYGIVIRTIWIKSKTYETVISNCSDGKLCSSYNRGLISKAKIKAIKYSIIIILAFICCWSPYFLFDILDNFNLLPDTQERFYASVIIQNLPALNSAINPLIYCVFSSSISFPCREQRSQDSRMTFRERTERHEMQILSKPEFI
ALDH1A1 block = blocks purified human ALDH1A1 activity | P00352 | Purified ALDH1A1, NADH fluorescence, propionaldehyde substrate | Potency, µM (top dose mostly 75.3 µM), for the others: at the highest dose activity, negative = inhibition, most hits filed as inhibitors | 220,000 tested, 7.3% active; active = well fitted inhibition curve with a large enough effect, not every such curve was filed as active; inconclusive = small, poorly fitted or top-dose-only effect, or another doubt; inactive = no such curve, though single readings can be large or run the other way;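 note: potency is the fitted concentration of half-maximal effect; plate controls were no enzyme wells and a reference inhibitor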
IMPase cell inh = IMPase inhibition in cells | CHO-M1 cells, IP1 accumulation, HTRF TR-FRET ratio | inhibition (IP1 accumulation), % at 46.1 µM | 120,000 tested, under 10 active; active = well fitted curve in the direction sought with a large enough effect in the signal ratio, not every such curve was filed as active; inconclusive = small, poorly fitted or top-dose-only effect, or a change in a side signal; inactive = no such curve, though single readings can be large or run the other way; the % refers to the signal ratio;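 note: cells stimulated with carbachol in lithium chloride buffer; plate controls were DMSO basal wells for no effect and reference inhibitor wells for full effect; higher means more IMPase inhibition seen as more IP1 and lower FRET ratio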
Target sequence (P97697 whole entry, looked up): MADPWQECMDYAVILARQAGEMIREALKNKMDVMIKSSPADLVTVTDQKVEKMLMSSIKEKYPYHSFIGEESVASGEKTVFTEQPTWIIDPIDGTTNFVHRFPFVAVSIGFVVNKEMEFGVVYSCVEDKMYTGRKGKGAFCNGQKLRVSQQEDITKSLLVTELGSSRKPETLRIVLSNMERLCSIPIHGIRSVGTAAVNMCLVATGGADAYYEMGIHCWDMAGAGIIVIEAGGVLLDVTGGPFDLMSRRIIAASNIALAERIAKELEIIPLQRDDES
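Seeded CHO-M1 cells were dosed with compound at up to 46 uM, stimulated with carbachol for 30 min, then lysed in IP-One detection reagents. Higher IP1 lowers the TR-FRET signal.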
HPGD inh = blocks human HPGD enzyme activity; purified HPGD, NADH fluorescence kinetic, PGE2 substrate; Potency, µM, without a hit: top-dose activity change, negative = inhibition, hits mostly inhibitors; 150,000 tested, 4.3% active; active = well fitted inhibition curve with a large enough effect, not every such curve was filed as active; inconclusive = small, poorly fitted or top-dose-only effect, or another doubt; inactive = no such curve, though single readings can be large or run the other way; note: potency is the fitted concentration of half-maximal effect
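NADH formation kinetics: reaction with 30 uM PGE2 and 1 mM NAD+ (final), 20 nM enzyme, Tris-HCl pH 8 with Tween 20, after 15 min compound preincubation at room temperature. Fluorescence change, last versus first of five reads.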
12-hLO inh = blocks human 12-lipoxygenase activity. P18054. purified 12-hLO, xylenol orange hydroperoxide absorbance. Potency, µM (doses to about 57.1 µM), for inactives: top-dose activity change, negative = inhibition, usual class: inhibitors. 150,000 tested, 0.12% active; note: potency is the fitted concentration of half-maximal effect; nearly all actives have a fitted effect of over 55% in size
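150 nM 12hLO, 25 mM Hepes pH 7.0 + 0.01% Triton X-100; cpd preinc 15 min RT; 40 uM arachidonic acid, 30 min RT; Fe-XO 30 min; A573/A405 ratio as read-out.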
IMPase Li cell = membrane-permeable IMPase blocker, potentiated with lithium | AID 1457 | 210,000 tested, 0.35% active | Potency, µM (top dose mostly 59.4 µM), inactives show top-dose activity, negative = IMPase inhibition, hits mostly inhibitors | CHO-M1 cells, IP1 TR-FRET (IP-One), carbachol + lithium;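 note: IP1 builds up when IMPase is blocked and the TR-FRET signal falls; potency is the fitted concentration of half-maximal effect; plate controls were basal vehicle for no effect and high inhibitor control for full effect; nearly all actives have a fitted effect of over 50% in size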
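Lithium-sensitised IP1 accumulation assay; M1-expressing CHO cells treated 30 min at 37C with compound. Competitive antibody detection by time-resolved FRET followed a 10 min room-temperature lysis step.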
An asterisk follows results filed as active; [ ] = dose if it differs, or a comment. Unless noted, calls come from the whole dose curve; as a rule, active = well fitted curve in the direction sought with a large enough effect; inconclusive = small, poorly fitted or top-dose-only effect, or another doubt; inactive = no such curve, though single readings can be large; an effect the other way counts as inactive or inconclusive. Unless noted, % is set by controls: 0 for no effect and ±100 for the full control effect.

What do the screens show for `COc1ccc(OC)c(C2C(C#N)=C(N)Oc3cc(C)[nH]c(=O)c32)c1` (configuration not stated)?
NPSR antag: -2%[46.1 µM]; ALDH1A1 block: -1%; IMPase cell inh: 3; HPGD inh: -13%; 12-hLO inh: 0%; IMPase Li cell: -8%[38.3 µM]

How did COc1ccccc1-n1c(SCC(=O)O)nnc1-c1ccc(S(=O)(=O)N2CCCCC2)cc1 do in these assays?
NPSR antag: -6%[46.1 µM]; ALDH1A1 block: 13µM*; IMPase cell inh: 9; HPGD inh: inconclusive; 12-hLO inh: 4%; IMPase Li cell: 24%[38.3 µM]

What do the screens show for `CCC1(C)Cc2c(C#N)c(N)sc(=S)c2CO1` (configuration not stated)?
NPSR antag: 3%[46.1 µM]; ALDH1A1 block: 10µM*; IMPase cell inh: -5; HPGD inh: 28µM*; 12-hLO inh: -11%; IMPase Li cell: -21%[38.3 µM]

How did Cc1ccc(N2CN=C(c3ccccc3)NC2=S)cc1 do in these assays?
NPSR antag: inconclusive; ALDH1A1 block: -2%; IMPase cell inh: 2; HPGD inh: -21%; 12-hLO inh: -22%; IMPase Li cell: 17%[38.3 µM]

Results for O=C(Cc1ccccc1)Nc1cccc(N2C(=O)C=CC2=O)c1 ?
NPSR antag: inconclusive; ALDH1A1 block: 0.71µM*; HPGD inh: 3.5µM*; 12-hLO inh: -12%; IMPase Li cell: 20%

How did O=[N+]([O-])c1nn(-c2ccc3c(c2)OCCO3)n(O)c1=NCc1ccc(F)cc1 do in these assays?
NPSR antag: -1%; ALDH1A1 block: -1%; HPGD inh: 20µM*; 12-hLO inh: -13%; IMPase Li cell: 9%

What do the screens show for `COc1ccccc1-n1c(SCC(N)=O)nc2c(c1=O)SCC2`?
NPSR antag: -1%[46.1 µM]; ALDH1A1 block: inconclusive; IMPase cell inh: 0; HPGD inh: -10%; 12-hLO inh: -1%; IMPase Li cell: 13%[38.3 µM]

Results for CCCCCCCCCCCCCCCC(=O)C1=C(O)C(CO)OC1=O (configuration not stated) ?
ALDH1A1 block: -5%; IMPase Li cell: 24%

What do the screens show for `Cc1ccc[n+](CC(=O)Nc2ccc([N+](=O)[O-])cc2Cl)c1`?
NPSR antag: 2%[46.1 µM]; ALDH1A1 block: 16µM*; IMPase cell inh: 6; HPGD inh: -17%; 12-hLO inh: -2%; IMPase Li cell: 17%

How did COc1cccc(C2c3c(oc4ccccc4c3=O)C(=O)N2CCCN2CCOCC2)c1 (configuration not stated) do in these assays?
NPSR antag: 14%; ALDH1A1 block: inconclusive; HPGD inh: -11%; 12-hLO inh: -7%; IMPase Li cell: -4%

How did O=c1cc(-c2ccc(O)cc2)oc2ccccc12 do in these assays?
NPSR antag: -9%; ALDH1A1 block: -5%; IMPase Li cell: 4%

How did c1ccc2sc(SN3CCOCC3)nc2c1 do in these assays?
NPSR antag: -5%[46.1 µM]; ALDH1A1 block: 4µM*; IMPase cell inh: -6; HPGD inh: 14µM*; 12-hLO inh: -4%; IMPase Li cell: 5%[38.3 µM]

What do the screens show for `Cc1nc(SCCC(=O)O)c2ccccc2n1`?
NPSR antag: inconclusive; ALDH1A1 block: 12%; IMPase cell inh: inconclusive; HPGD inh: -10%; 12-hLO inh: -2%; IMPase Li cell: 13µM*

What do the screens show for `CCN(Cc1ccccc1)c1ccc(/C=N/NS(=O)(=O)c2cccc([N+](=O)[O-])c2)cc1`?
NPSR antag: -26%; ALDH1A1 block: 6.3µM*; HPGD inh: -19%; 12-hLO inh: -7%; IMPase Li cell: 3%

How did Cc1c(N=Cc2ccc[nH]2)c(=O)n(-c2ccccc2)n1C do in these assays?
NPSR antag: -6%[46.1 µM]; ALDH1A1 block: 13µM*; IMPase cell inh: 12; HPGD inh: inconclusive; 12-hLO inh: -6%; IMPase Li cell: 6%[38.3 µM]

How did O=C(C[n+]1ccccc1)N1c2ccccc2Sc2ccccc21 do in these assays?
NPSR antag: -2%; ALDH1A1 block: 3.2µM*; IMPase Li cell: 34%

What do the screens show for `COc1ccc2c(C)cc(SCC(=O)Nc3ccc(Cl)cn3)nc2c1`?
NPSR antag: inconclusive; ALDH1A1 block: inconclusive; HPGD inh: -17%; 12-hLO inh: -3%; IMPase Li cell: 8.9µM*

Results for COc1ccc(CC2NCCC3(O)CCCCC23)cc1 (configuration not stated) ?
NPSR antag: -3%[46.1 µM]; ALDH1A1 block: 16µM*; IMPase cell inh: 4; HPGD inh: -19%; 12-hLO inh: -3%; IMPase Li cell: -7%[38.3 µM]

How did CCCCN(CCCC)Cc1ccc(C(=O)NNC(=O)Nc2ccccc2)o1 do in these assays?
NPSR antag: 2%; ALDH1A1 block: 11%; IMPase Li cell: 5%

What do the screens show for `CCCCCCN(C(=O)CCCCCN1C(=O)NC(c2ccccc2-c2ccccc2)C(C(=O)OCc2ccccc2)=C1C)C(C(=O)NCCCC)c1ccc(OCC(=O)OC)c(C(=O)OC)c1` (configuration not stated)?
ALDH1A1 block: 35µM*; HPGD inh: -12%; 12-hLO inh: -9%; IMPase Li cell: 6%

What do the screens show for `COc1ccc(Oc2ncc3ncc(=O)n(CCc4ccccc4)c3n2)cc1`?
ALDH1A1 block: 0.89µM*; HPGD inh: -4%; 12-hLO inh: 1%; IMPase Li cell: inconclusive

How did CS(=O)(=O)Nc1ccccc1C(=O)NCc1ccco1 do in these assays?
NPSR antag: -2%[46.1 µM]; ALDH1A1 block: inconclusive; IMPase cell inh: -5; HPGD inh: inconclusive; 12-hLO inh: 2%; IMPase Li cell: 14%[38.3 µM]

What do the screens show for `Cc1cccc(NC(=O)CN2C(=O)N/C(=C/c3ccc(-c4cccc(C(=O)O)c4C)o3)C2=O)c1`?
NPSR antag: -1%; ALDH1A1 block: -1%; IMPase Li cell: -11%

How did CC1CCN(S(=O)(=O)c2ccc(F)c(C(=O)O)c2)CC1 do in these assays?
NPSR antag: -4%[46.1 µM]; ALDH1A1 block: 8%; IMPase cell inh: 0; HPGD inh: -16%; 12-hLO inh: -4%; IMPase Li cell: 12%[38.3 µM]

How did CC(OC(=O)/C=C/c1cccs1)C(=O)Nc1ccc(S(N)(=O)=O)cc1 (configuration not stated) do in these assays?
NPSR antag: -4%; ALDH1A1 block: 3%; IMPase Li cell: 9%

How did CCOC(=O)c1c(C)[nH]c(C)c1C(=O)CSc1nncs1 do in these assays?
NPSR antag: -19%; ALDH1A1 block: -8%; IMPase Li cell: 10%
